Results as given in paper PMC4336329 (PLoS ONE, 2015).
The campaign covered roughly 310,000 compounds. About 14,000 (4.5%) showed an effect of 50% or more. The effect is printed as a negative number. This excerpt belongs to a sample that is enriched for strong results.

Biological target: human ether-à-go-go-related gene (hERG) potassium channel (human, UniProt Q12809)
Experiment: primary screen, population patch clamp on CHO cells stably expressing hERG; higher = less effect of the substance
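Also: peak tail current of the secondary pulse compared with the same well before compound.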

Chain of human ether-à-go-go-related gene (hERG) potassium channel (Q12809 whole entry, looked up): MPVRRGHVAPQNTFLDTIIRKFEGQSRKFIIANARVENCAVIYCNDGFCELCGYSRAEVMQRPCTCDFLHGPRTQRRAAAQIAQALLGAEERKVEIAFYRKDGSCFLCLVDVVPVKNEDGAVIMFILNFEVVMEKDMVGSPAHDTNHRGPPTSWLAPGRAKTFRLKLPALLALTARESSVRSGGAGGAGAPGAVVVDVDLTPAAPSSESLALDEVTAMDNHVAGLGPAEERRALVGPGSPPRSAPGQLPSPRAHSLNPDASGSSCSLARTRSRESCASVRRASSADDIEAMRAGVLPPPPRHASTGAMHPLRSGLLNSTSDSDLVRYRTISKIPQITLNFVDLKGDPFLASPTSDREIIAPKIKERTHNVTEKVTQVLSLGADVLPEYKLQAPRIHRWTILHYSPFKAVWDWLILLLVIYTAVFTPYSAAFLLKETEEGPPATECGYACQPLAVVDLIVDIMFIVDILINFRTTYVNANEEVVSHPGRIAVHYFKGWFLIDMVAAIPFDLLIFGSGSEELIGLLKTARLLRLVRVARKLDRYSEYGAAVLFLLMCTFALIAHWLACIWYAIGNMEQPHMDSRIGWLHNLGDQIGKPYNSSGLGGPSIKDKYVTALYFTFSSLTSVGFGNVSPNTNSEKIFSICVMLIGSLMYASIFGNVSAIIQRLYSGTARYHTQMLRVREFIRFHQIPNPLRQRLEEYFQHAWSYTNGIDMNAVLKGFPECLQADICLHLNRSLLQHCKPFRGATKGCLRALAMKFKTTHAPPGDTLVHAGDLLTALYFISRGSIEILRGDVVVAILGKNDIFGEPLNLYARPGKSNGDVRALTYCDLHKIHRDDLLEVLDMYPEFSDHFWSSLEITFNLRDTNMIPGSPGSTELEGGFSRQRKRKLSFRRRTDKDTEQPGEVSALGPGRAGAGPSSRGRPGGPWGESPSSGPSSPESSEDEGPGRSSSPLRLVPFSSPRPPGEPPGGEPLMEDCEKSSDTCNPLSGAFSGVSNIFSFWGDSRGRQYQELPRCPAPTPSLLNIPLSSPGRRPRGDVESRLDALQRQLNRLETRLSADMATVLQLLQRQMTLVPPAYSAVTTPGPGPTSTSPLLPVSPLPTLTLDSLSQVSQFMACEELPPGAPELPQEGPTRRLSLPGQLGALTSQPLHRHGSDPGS

First: CCCCCOC(=O)C1=C(C)NC(=O)NC1c1ccc(N(C)C)cc1 (stereo not shown)
Second: CCN(CC)CCNC(=O)c1ccc(NC(=O)C2CCN(c3ncnc4sc(C)c(C)c34)CC2)cc1
The “hERG current change (%, negative = inhibition) at 10uM” value of the first is higher: 12.5% for the first, -29.8% for the second.

Going from `COc1ccc(C2C3=C(CC(C)(C)CC3=O)Nc3c2c(=O)[nH]c(=O)n3Cc2ccccc2)cc1OC` (stereo not shown) to `COc1cccc(-n2c(SCC(N)=O)nc3c([nH]c4ccccc43)c2=O)c1`, the “hERG current change (%, negative = inhibition) at 10uM” value rises from -3.11% to -0.054%.

Compared with `CCOC(=O)Cc1csc(NC(=O)CCCN2C(=O)c3ccccc3C2=O)n1`, `CCOC(=O)c1c(NC(=O)COC(=O)Cn2cnc3ccccc32)sc2c1CCC(C)C2` (stereo not shown) is lower in “hERG current change (%, negative = inhibition) at 10uM” value: 12.2% for the first, -3.78% for the second.

First: O=C(C1CCN(c2ncnc3c2sc2cccc(F)c23)CC1)N1CCCC1
Second: O=C(C1CCN(c2ncnc3c2sc2cccc(F)c23)CC1)N1CCOCC1
The “hERG current change (%, negative = inhibition) at 10uM” value of the first is higher: -19.7% for the first, -27.8% for the second.

Compared with `CCN(CC)CCCNC(=O)C1CCN(c2ncnc3c2sc2cccc(F)c23)CC1`, `CCCCN(CC)CCCNC(=O)C1CCN(c2ncnc3c2sc2cccc(F)c23)CC1` is lower in “hERG current change (%, negative = inhibition) at 10uM” value: -50.2% for the first, -70.3% for the second.

First: COc1ccc(-c2noc(N3CCC(C(=O)NCCCN4CC(C)CC(C)C4)CC3)n2)cc1 (stereo not shown)
Second: CC1CC(C)CN(CCCNC(=O)C2CCN(c3ncnc4c3sc3cccc(F)c34)CC2)C1 (stereo not shown)
The “hERG current change (%, negative = inhibition) at 10uM” value of the first is higher: -18.1% for the first, -65.8% for the second.

First: O=C(NC1CC1)C1CCN(c2nc3ccccc3s2)CC1
Second: O=C(NC1CC1)C1CCN(c2ncnc3c2sc2cccc(F)c23)CC1
The “hERG current change (%, negative = inhibition) at 10uM” value of the first is higher: -5.63% for the first, -52% for the second.

First: CCOC(=O)N1CCN(C(=O)C2CCN(c3ncnc4c3sc3cccc(F)c34)CC2)CC1
Second: O=C(NCCN1CCOCC1)C1CCN(c2ncnc3c2sc2cccc(F)c23)CC1
The “hERG current change (%, negative = inhibition) at 10uM” value of the first is lower: -59.9% for the first, -25.6% for the second.

Compared with `CCN(CC)CCCNC(=O)C1CCN(C(=O)c2cc3sccc3n2Cc2ccc(F)cc2)CC1`, `CCCCN(CC)CCNC(=O)C1CCN(S(=O)(=O)c2cccc3nsnc23)CC1` is lower in “hERG current change (%, negative = inhibition) at 10uM” value: -2.11% for the first, -11% for the second.

Going from `O=C(Nc1ccc(F)cc1F)C1CCN(c2ncnc3c2sc2cccc(F)c23)CC1` to `CC(C)[C@H](NC(=O)c1c(F)cccc1F)C(=O)N1CCN(c2ccc(F)cc2)CC1`, the “hERG current change (%, negative = inhibition) at 10uM” value falls from 3.98% to -54.2%.

Compared with `O=C(Nc1cc(-c2nc3ncccc3o2)ccc1Cl)c1ccc2c(c1)OCO2`, `Cc1onc(-c2ccccc2Cl)c1C(=O)Nc1ccc2c(c1)OCO2` is higher in “hERG current change (%, negative = inhibition) at 10uM” value: 10.2% for the first, 10.3% for the second.

Compared with `Cc1ccc(C(=O)NCCc2ccc(S(N)(=O)=O)cc2)o1`, `COc1cc(NC(=O)c2ccc(Br)o2)ccc1NC(=O)c1ccccc1Cl` is lower in “hERG current change (%, negative = inhibition) at 10uM” value: 16.1% for the first, -22.4% for the second.

First: O=C(Nc1ccc(-c2ccccc2)cc1)c1ccc2c(c1)S(=O)(=O)c1ccccc1C2=O
Second: O=C(COc1ccccc1)OC(C(=O)c1ccccc1)c1ccccc1 (stereo not shown)
The “hERG current change (%, negative = inhibition) at 10uM” value of the first is lower: 7.7% for the first, 16.5% for the second.

Going from `CC1(C)NC(=O)N(CC(O)COC2CCCCC2)C1=O` (stereo not shown) to `CC(C)C(NC(=O)C1CCCCC1)C(=O)N1CCN(c2ccc(F)cc2)CC1` (stereo not shown), the “hERG current change (%, negative = inhibition) at 10uM” value falls from 8.64% to -55.7%.

Compared with `FC(F)(F)c1ccccc1CNCc1ccncc1`, `COc1ccccc1-n1c(C)nnc1SCC(=O)NCc1ccccc1` is higher in “hERG current change (%, negative = inhibition) at 10uM” value: 4.43% for the first, 11.5% for the second.

Compared with `CCCCNC(=O)C1CCN(c2nc(C)cc(C)n2)CC1`, `CC(=O)Nc1sc2c(c1CN1CCCC1)CCCC2` is lower in “hERG current change (%, negative = inhibition) at 10uM” value: 17% for the first, 7.34% for the second.

Compared with `CC1(C)CC2CC(C)(CN2C(=O)COC(=O)Cn2[nH]c(=O)c3ccccc3c2=O)C1` (stereo not shown), `CCOC(=O)CN(C(=O)CNC(=O)c1ccco1)C(C(=O)NC1CCCCC1)c1cccnc1` (stereo not shown) is higher in “hERG current change (%, negative = inhibition) at 10uM” value: 2.26% for the first, 12.2% for the second.

Going from `CCn1c(CNC(=O)c2ccc(Cl)cc2)nnc1SCC(=O)NC1=NCCS1` to `CCN(CC)C(=O)CSc1nnc(SCc2ccc(Cl)cc2)s1`, the “hERG current change (%, negative = inhibition) at 10uM” value falls from 18% to -3.44%.

First: CC(=O)Nc1sc2c(c1CN1CCN(c3ccccn3)CC1)CCCC2
Second: CC(=O)Nc1sc2c(c1CN1CCN(C)CC1)CCCC2
The “hERG current change (%, negative = inhibition) at 10uM” value of the first is lower: -55.3% for the first, -1.92% for the second.

First: O=C(O)C1(NS(=O)(=O)c2ccc(F)c(Cl)c2)CCCCC1
Second: O=C(NC1CCCCC1)c1ccc(S(=O)(=O)N2CCOCC2)cc1
The “hERG current change (%, negative = inhibition) at 10uM” value of the first is higher: 7.65% for the first, -2.69% for the second.

First: N#C/C(=C/Nc1ccccc1)c1ccsc1
Second: CC(CCN1CCN=C1Nc1ccccc1)c1ccccc1 (stereo not shown)
The “hERG current change (%, negative = inhibition) at 10uM” value of the first is higher: 7.85% for the first, -33.8% for the second.

First: CC(C)[C@H](NC(=O)C1CC(=O)N(c2ccc(F)cc2)C1)C(=O)N1CCCCC1 (stereo partly shown)
Second: CC(C)[C@H](NC(=O)C1CCN(S(=O)(=O)c2ccc(F)cc2)CC1)C(=O)N1CCCCCC1
The “hERG current change (%, negative = inhibition) at 10uM” value of the first is higher: 7.29% for the first, 5.18% for the second.

Compared with `CC(C)C(NC(=O)c1c(F)cccc1F)C(=O)N1CCN(c2ccccc2F)CC1` (stereo not shown), `COc1ccc(N2CCN(C(=O)C(NC(=O)c3c(F)cccc3F)C(C)C)CC2)cc1` (stereo not shown) is higher in “hERG current change (%, negative = inhibition) at 10uM” value: -1.76% for the first, 10.5% for the second.

First: CC(C)(C)OC(=O)N1CCN(C(=O)c2[nH]cnc2C(=O)Nc2ccon2)CC1
Second: Cc1nnc(SCC(=O)NC2CCCc3ccccc32)n1-c1ccccc1 (stereo not shown)
The “hERG current change (%, negative = inhibition) at 10uM” value of the first is higher: 9.6% for the first, -0.602% for the second.

Compared with `Fc1ccc(-c2nc3c(-c4ccccc4)cnn3cc2CCN2CCOCC2)cc1`, `COc1ccc(-n2c(Cc3cccn3C)nnc2SCC(=O)Nc2ccccc2)cc1` is lower in “hERG current change (%, negative = inhibition) at 10uM” value: -15.2% for the first, -19.5% for the second.

First: CCC(C)CCN1CCN=C1Nc1ccccc1 (stereo not shown)
Second: CCC(C)CCN1C(Nc2ccccc2)=NC[C@@H]1C (stereo partly shown)
The “hERG current change (%, negative = inhibition) at 10uM” value of the first is higher: -1.89% for the first, -4.88% for the second.

First: CCC(C)CCN1C(Nc2ccccc2)=NC[C@@H]1CC(C)C (stereo partly shown)
Second: CC(C)C[C@H]1CN=C(Nc2ccccc2)N1CCC(C)c1ccccc1 (stereo partly shown)
The “hERG current change (%, negative = inhibition) at 10uM” value of the first is higher: -41.1% for the first, -67% for the second.

Compared with `CC(CCN1C(Nc2ccccc2)=NC[C@@H]1Cc1ccccc1)c1ccccc1` (stereo partly shown), `CCC(C)CCN1C(Nc2ccccc2)=NC[C@@H]1Cc1ccccc1` (stereo partly shown) is higher in “hERG current change (%, negative = inhibition) at 10uM” value: -74.8% for the first, -59.6% for the second.

Going from `CC(C)CCN1C(Nc2ccccc2)=NC[C@@H]1C` to `CC(CCN1C(Nc2ccccc2)=NC[C@@H]1C)c1ccccc1` (stereo partly shown), the “hERG current change (%, negative = inhibition) at 10uM” value falls from -9.63% to -52.4%.
